Results reported in PubChem BioAssay (NCATS).
Results filed as inconclusive are left out. Unmarked numbers belong to inactive results. Active and inactive are the calls of the source. The call rests on the fitted dose curve; in most records, active means well fitted cell-killing curve with a large enough effect; inconclusive means small, poorly fitted or top-dose-only effect, or effect the other way; inactive means no such curve, though single readings can be large or run the other way.

Experiments:
[1] = Quantitative High-Throughput drug screen in 47 multiple myeloma cell lines against the NCATS MIPE library collection: OCIMY7_PLB cell viability assay (AID 1918987); settings: OCI-MY7 myeloma viability, CellTiter-Glo ATP, 48 h; viability (% of DMSO): at 45.8 µM (top of the series); further: nearly all actives have a fitted effect of over 65% in size
Summary of the method: (§1)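 Readout: median RLU from CellTiter-Glo after 5 min at room temperature. Preceding step was 48 h drug treatment of 500 cells/well at 37 °C, 5% CO2, with DMSO-only and media-only control wells.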

[2] = Quantitative High-Throughput drug screen in 47 multiple myeloma cell lines against the NCATS MIPE library collection: OCIMY5_PLB cell viability assay (AID 1918988); further: nearly all actives have a fitted effect of over 65% in size
Summary of the method: as §1

[3] = Quantitative High-Throughput drug screen in 47 multiple myeloma cell lines against the NCATS MIPE library collection: XG6_PLB cell viability assay (AID 1919865); further: nearly all actives have a fitted effect of over 40% in size
Summary of the method: as §1

[4] = Quantitative High-Throughput drug screen in 47 multiple myeloma cell lines against the NCATS MIPE library collection: XG1_PLB cell viability assay (AID 1919866); further: nearly all actives have a fitted effect of over 35% in size
Summary of the method: as §1

[5] = Quantitative High-Throughput drug screen in 47 multiple myeloma cell lines against the NCATS MIPE library collection: VP6_DJ cell viability assay (AID 1919867); further: nearly all actives have a fitted effect of over 40% in size
Summary of the method: as §1

[6] = Quantitative High-Throughput drug screen in 47 multiple myeloma cell lines against the NCATS MIPE library collection: UTMC2_PLB cell viability assay (AID 1919868); settings: CellTiter-Glo ATP luminescence, 48 h; viability (% of DMSO control): at 45.8 µM (top of the series); further: nearly all actives have a fitted effect of over 55% in size
Summary of the method: as §1

[7] = Quantitative High-Throughput drug screen in 47 multiple myeloma cell lines against the NCATS MIPE library collection: PE2_PLB cell viability assay (AID 1919869); further: nearly all actives have a fitted effect of over 35% in size
Summary of the method: as §1

[8] = Quantitative High-Throughput drug screen in 47 multiple myeloma cell lines against the NCATS MIPE library collection: PCM6_Riken cell viability assay (AID 1919870); further: nearly all actives have a fitted effect of over 30% in size
Summary of the method: as §1

[9] = Quantitative High-Throughput drug screen in 47 multiple myeloma cell lines against the NCATS MIPE library collection: OPM2_DSMZ cell viability assay (AID 1919872); further: nearly all actives have a fitted effect of over 30% in size
Summary of the method: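 qHTS of the MIPE 4.0 collection: 500 myeloma cells/well, 48 h drug exposure at 37C in 5% CO2, then CellTiter-Glo for 5 min at room temperature before luminescence reading.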

[10] = Quantitative High-Throughput drug screen in 47 multiple myeloma cell lines against the NCATS MIPE library collection: OPM1_PLB cell viability assay (AID 1918989); further: nearly all actives have a fitted effect of over 40% in size
Summary of the method: as §1

[11] = Quantitative High-Throughput drug screen in 47 multiple myeloma cell lines against the NCATS MIPE library collection: U266_ATCC cell viability assay (AID 1919864); further: nearly all actives have a fitted effect of over 35% in size;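 on viability (% of DMSO control): 0% = media-only wells without cells and 100% = DMSO-only wells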
Summary of the method: as §1

[12] = Quantitative High-Throughput drug screen in 47 multiple myeloma cell lines against the NCATS MIPE library collection: RPMI8226_ATCC cell viability assay (AID 1919871); further: nearly all actives have a fitted effect of over 30% in size
Summary of the method: as §1

[13] = Quantitative High-Throughput drug screen in 47 multiple myeloma cell lines against the NCATS MIPE library collection: KMS11_JCRBsus cell viability assay (AID 1919873); further: nearly all actives have a fitted effect of over 50% in size
Summary of the method: as §1

[14] = Quantitative High-Throughput drug screen in 47 multiple myeloma cell lines against the NCATS MIPE library collection: L363_DSMZ cell viability assay (AID 1918984); further: nearly all actives have a fitted effect of over 40% in size
Summary of the method: as §1

[15] = Quantitative High-Throughput drug screen in 47 multiple myeloma cell lines against the NCATS MIPE library collection: KMS34_JCRB cell viability assay (AID 1918985); further: nearly all actives have a fitted effect of over 40% in size
Summary of the method: as §1

[16] = Quantitative High-Throughput drug screen in 47 multiple myeloma cell lines against the NCATS MIPE library collection: SKMM1_PLB cell viability assay (AID 1919863); settings: SKMM1 myeloma viability, CellTiter-Glo ATP, 48 h; viability: hits give low values; further: nearly all actives have a fitted effect of over 35% in size
Summary of the method: as §1

[17] = Quantitative High-Throughput drug screen in 47 multiple myeloma cell lines against the NCATS MIPE library collection: KMS28BM_JCRB cell viability assay (AID 1919874); further: nearly all actives have a fitted effect of over 35% in size
Summary of the method: as §1
Potency means the concentration at half of the fitted maximal effect.

SMILES | Potency [1] | Potency [2] | Potency [3] | Potency [4] | Potency [5] | Potency [6] | Potency [7] | Potency [8] | Potency [9] | Potency [10] | Potency [11] | Potency [12] | Potency [13] | Potency [14] | Potency [15] | Potency [16] | Potency [17] | viability [16]
O=C(Nc1nnc(-c2ccco2)o1)c1cc(-c2ccccc2)nc2ccccc12 | 16.6 µM (active) | 18.7 µM (active) | 4.18 µM (active) | 13.2 µM (active) | 14.8 µM (active) | 14.8 µM (active) | 18.7 µM (active) | 18.7 µM (active) | inactive |  |  |  |  |  |  |  |  | 
O=C(O)c1ccc(Nc2ncc3c(n2)-c2ccc(Cl)cc2C(c2c(F)cccc2F)=NC3)cc1 | 0.209 µM (active) | 0.332 µM (active) | 0.662 µM (active) | 0.418 µM (active) | 5.9 µM (active) | 1.66 µM (active) |  | 16.6 µM (active) |  | 5.9 µM (active) | 20.9 µM (active) | 14.8 µM (active) | 0.132 µM (active) |  |  |  |  | 
CN1CCCN(C(=O)c2cccc(-c3ccc(C=C4C(=O)Nc5ccc(Cl)cc54)o3)c2)CC1 | 10.5 µM (active) | 9.35 µM (active) | 7.43 µM (active) | 11.8 µM (active) | 18.7 µM (active) | 0.935 µM (active) | 23.5 µM (active) |  | 23.5 µM (active) | 23.5 µM (active) |  | 23.5 µM (active) | 9.35 µM (active) | 6.62 µM (active) | 16.6 µM (active) | 14.8 µM (active) | 10.5 µM (active) | 
CC(C=CC=C(C)C=CC1=C(C)CCCC1(C)C)=CC=CC=C(C)C=CC=C(C)C=CC1=C(C)CCCC1(C)C | 2.09 µM (active) | 9.35 µM (active) | 5.26 µM (active) | 16.6 µM (active) | 23.5 µM (active) |  |  | 23.5 µM (active) | inactive | inactive | 16.6 µM (active) |  |  | 16.6 µM (active) |  |  |  | 107%
COc1cc(C(=O)NC2CCN(C)CC2)ccc1Nc1ncc2c(n1)N(C1CCCC1)CCC(=O)N2C(C)C | 14.8 µM (active) | 18.7 µM (active) | 4.69 µM (active) | 20.9 µM (active) | 14.8 µM (active) |  | 20.9 µM (active) | 18.7 µM (active) |  | 20.9 µM (active) |  |  |  | 16.6 µM (active) |  |  | 14.8 µM (active) | 
COc1cc2c(cc1O)CCC1C2CC[C@@]2(C)C1CC[C@@H]2O (some centres undefined) | 0.469 µM (active) | 1.18 µM (active) | 0.469 µM (active) | 0.662 µM (active) | 2.64 µM (active) | 0.935 µM (active) | 3.72 µM (active) |  | 3.72 µM (active) | 5.26 µM (active) |  |  | 0.743 µM (active) |  | 2.09 µM (active) | 0.833 µM (active) | 0.935 µM (active) | 
CC(O)(C#Cc1ccc2c(c1)N(c1nc(N)ncc1Cl)CC2)c1nccs1 (centres undefined) | 2.64 µM (active) | 20.9 µM (active) | 4.18 µM (active) | 4.69 µM (active) | 5.26 µM (active) | 4.18 µM (active) | 8.33 µM (active) |  |  |  | 16.6 µM (active) |  | 18.7 µM (active) | 16.6 µM (active) |  |  |  | 
CN(C)CC(=O)N1CCC(c2ccc(NC(=O)c3ncc(C#N)[nH]3)c(C3=CCCCC3)c2)CC1 | 9.35 µM (active) | 26.4 µM (active) | 18.7 µM (active) | 16.6 µM (active) | 23.5 µM (active) | 18.7 µM (active) |  | 14.8 µM (active) | inactive | 20.9 µM (active) | 8.33 µM (active) | inactive | 18.7 µM (active) |  | inactive |  | 26.4 µM (active) | 127%
CC(=O)N1CCN(c2ccc(OCc3nn(C)c(C)c3-c3cccc4c(CCCOc5cccc6ccccc56)c(C(=O)O)n(Cc5cccnc5)c34)cc2)CC1 |  | 0.118 µM (active) | 0.105 µM (active) | 0.235 µM (active) | 0.332 µM (active) |  | 1.66 µM (active) | 1.18 µM (active) | 23.5 µM (active) | 0.469 µM (active) | 0.526 µM (active) | 23.5 µM (active) | 0.105 µM (active) | 1.18 µM (active) | 18.7 µM (active) | 20.9 µM (active) | 0.0235 µM (active) | 
COc1cc(N2CCC(C(N)=O)CC2)ccc1Nc1nc(N)c(Cl)c(Nc2ccccc2S(=O)(=O)C(C)C)n1 | 0.209 µM (active) | 0.935 µM (active) | 0.0935 µM (active) | 0.0935 µM (active) | 0.418 µM (active) | 0.132 µM (active) |  | 0.833 µM (active) |  | 5.9 µM (active) |  |  |  | 0.0148 µM (active) | 2.96 µM (active) |  | 0.833 µM (active) | 
Nc1ncn([C@@H]2O[C@H](CO)[C@@H](O)[C@@H]2O)c(=O)n1 | 3.72 µM (active) | 9.35 µM (active) | 9.35 µM (active) | 2.96 µM (active) | 11.8 µM (active) | 8.33 µM (active) | 18.7 µM (active) | 8.33 µM (active) | 14.8 µM (active) |  | 10.5 µM (active) |  | 14.8 µM (active) | 5.9 µM (active) | 11.8 µM (active) | 13.2 µM (active) | 16.6 µM (active) | 
CCCCCCCN(CC)CCCC(O)c1ccc(NS(C)(=O)=O)cc1 (centres undefined) |  |  |  | 18.7 µM (active) |  |  |  |  |  |  | inactive | inactive |  |  | inactive |  | inactive | 
CCc1cc(C(C)=NOCc2ccc(C3CCCCC3)c(C(F)(F)F)c2)ccc1CN1CC(C(=O)O)C1 |  |  |  |  | 11.8 µM (active) |  |  | 11.8 µM (active) |  | 18.7 µM (active) |  |  |  |  |  | 18.7 µM (active) |  | 
